Tests used:
Test in all cases: log2 ratio of Biotin-Ahx-Ub-VS probe labelling (fragment/DMSO); higher = less target engagement (more negative = stronger competition), active = hit call of the paper (q ≤ 0.05, log2 ratio ≤ -1)
Details in all cases: compound concentration: 200 uM; treatment time: 3 h
USP34 = USP34 (UniProt Q70CQ2)
Method in brief: (§1)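 Triplicate samples of HEK293T lysate, 495 µg each, received fragment at 200 µM or vehicle for 3 h, followed by Biotin-Ahx-Ub-VS (0.5 µM final) for 1 h. After NeutrAvidin enrichment of labelled DUBs and LysC/trypsin digestion, peptides were run by diaPASEF LC-MS/MS. The values are average log2 fragment/vehicle ratios from global-median-normalised Spectronaut label-free quantities, tested by unpaired t-test on proteins having ≥2 unique peptides.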

USP36 = target: T1, USP36 (UniProt Q9P275)
T1 sequence (whole entry): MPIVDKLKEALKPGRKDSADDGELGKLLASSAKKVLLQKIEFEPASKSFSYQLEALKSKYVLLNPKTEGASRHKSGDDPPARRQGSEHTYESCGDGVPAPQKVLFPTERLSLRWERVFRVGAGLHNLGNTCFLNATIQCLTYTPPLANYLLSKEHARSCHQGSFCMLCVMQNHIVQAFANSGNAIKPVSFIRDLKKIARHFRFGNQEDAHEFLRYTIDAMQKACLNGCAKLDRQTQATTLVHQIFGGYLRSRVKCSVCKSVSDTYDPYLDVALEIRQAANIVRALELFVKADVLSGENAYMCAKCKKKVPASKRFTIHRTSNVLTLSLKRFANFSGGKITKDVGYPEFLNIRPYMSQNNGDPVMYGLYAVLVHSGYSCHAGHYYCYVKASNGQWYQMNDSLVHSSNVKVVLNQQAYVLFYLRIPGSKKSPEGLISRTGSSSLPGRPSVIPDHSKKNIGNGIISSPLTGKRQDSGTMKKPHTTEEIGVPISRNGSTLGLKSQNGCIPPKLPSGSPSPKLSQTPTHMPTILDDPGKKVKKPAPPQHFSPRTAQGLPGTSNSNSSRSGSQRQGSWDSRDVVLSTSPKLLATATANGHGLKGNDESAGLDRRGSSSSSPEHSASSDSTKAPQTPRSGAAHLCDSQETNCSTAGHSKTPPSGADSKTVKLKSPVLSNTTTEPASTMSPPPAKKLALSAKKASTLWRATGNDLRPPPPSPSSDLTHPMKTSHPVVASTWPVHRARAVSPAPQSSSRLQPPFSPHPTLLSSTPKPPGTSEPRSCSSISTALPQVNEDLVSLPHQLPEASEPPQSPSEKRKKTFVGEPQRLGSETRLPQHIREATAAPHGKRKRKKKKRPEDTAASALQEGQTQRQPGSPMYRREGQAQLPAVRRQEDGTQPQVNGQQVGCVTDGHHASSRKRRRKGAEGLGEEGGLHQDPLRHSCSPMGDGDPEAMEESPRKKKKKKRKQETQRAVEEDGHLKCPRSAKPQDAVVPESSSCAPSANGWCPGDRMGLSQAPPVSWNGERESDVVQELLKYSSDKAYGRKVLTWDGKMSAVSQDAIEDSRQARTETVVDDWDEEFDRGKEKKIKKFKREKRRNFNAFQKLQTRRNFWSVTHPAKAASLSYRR
Method in brief: as §1

USP38 = target: T2, USP38 (UniProt Q8NB14)
T2 sequence (whole entry): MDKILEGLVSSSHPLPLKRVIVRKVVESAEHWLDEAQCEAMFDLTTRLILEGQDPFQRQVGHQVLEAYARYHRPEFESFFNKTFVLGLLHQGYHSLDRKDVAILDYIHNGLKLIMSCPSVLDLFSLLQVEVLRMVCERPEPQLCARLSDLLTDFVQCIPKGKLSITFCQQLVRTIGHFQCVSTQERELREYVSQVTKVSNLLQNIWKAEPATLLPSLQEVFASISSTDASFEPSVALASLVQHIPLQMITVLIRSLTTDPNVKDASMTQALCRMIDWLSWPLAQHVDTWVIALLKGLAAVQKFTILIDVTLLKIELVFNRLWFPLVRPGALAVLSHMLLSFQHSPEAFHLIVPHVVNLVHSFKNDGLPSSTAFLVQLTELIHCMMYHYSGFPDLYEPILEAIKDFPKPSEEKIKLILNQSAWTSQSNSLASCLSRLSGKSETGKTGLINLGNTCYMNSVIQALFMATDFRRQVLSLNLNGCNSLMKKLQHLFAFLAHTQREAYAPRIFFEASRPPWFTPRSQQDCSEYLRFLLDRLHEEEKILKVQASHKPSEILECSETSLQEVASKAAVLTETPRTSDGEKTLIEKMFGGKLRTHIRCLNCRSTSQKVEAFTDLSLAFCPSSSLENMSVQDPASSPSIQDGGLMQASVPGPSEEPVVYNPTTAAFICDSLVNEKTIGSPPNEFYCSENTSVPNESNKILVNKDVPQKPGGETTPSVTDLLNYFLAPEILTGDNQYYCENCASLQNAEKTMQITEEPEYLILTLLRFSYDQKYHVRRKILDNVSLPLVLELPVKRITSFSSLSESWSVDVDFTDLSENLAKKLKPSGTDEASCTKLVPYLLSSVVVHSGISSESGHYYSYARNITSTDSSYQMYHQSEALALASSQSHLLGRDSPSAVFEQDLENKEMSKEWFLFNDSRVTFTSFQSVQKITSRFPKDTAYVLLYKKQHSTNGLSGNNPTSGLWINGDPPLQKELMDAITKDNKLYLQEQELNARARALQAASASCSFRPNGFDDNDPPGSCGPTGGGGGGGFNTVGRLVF
Method in brief: as §1

USP39 = target: T3, USP39 (UniProt Q53GS9)
T3 sequence (whole entry): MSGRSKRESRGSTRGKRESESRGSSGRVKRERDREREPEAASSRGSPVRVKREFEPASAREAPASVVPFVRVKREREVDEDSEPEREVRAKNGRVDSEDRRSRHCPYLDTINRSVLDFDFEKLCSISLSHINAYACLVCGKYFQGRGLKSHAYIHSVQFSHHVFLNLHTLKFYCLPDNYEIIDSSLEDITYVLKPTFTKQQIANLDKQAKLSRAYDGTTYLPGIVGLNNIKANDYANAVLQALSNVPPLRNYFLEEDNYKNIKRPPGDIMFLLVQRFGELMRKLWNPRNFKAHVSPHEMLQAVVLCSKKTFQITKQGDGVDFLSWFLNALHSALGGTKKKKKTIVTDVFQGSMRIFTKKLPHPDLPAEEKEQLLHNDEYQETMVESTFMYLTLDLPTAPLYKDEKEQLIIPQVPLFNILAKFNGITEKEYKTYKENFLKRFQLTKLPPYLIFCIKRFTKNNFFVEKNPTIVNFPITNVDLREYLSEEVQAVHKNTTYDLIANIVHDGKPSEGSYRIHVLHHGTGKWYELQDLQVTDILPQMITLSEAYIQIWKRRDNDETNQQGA
Method in brief: as §1

USP4 = target: T4, USP4 (UniProt Q13107)
T4 sequence (whole entry): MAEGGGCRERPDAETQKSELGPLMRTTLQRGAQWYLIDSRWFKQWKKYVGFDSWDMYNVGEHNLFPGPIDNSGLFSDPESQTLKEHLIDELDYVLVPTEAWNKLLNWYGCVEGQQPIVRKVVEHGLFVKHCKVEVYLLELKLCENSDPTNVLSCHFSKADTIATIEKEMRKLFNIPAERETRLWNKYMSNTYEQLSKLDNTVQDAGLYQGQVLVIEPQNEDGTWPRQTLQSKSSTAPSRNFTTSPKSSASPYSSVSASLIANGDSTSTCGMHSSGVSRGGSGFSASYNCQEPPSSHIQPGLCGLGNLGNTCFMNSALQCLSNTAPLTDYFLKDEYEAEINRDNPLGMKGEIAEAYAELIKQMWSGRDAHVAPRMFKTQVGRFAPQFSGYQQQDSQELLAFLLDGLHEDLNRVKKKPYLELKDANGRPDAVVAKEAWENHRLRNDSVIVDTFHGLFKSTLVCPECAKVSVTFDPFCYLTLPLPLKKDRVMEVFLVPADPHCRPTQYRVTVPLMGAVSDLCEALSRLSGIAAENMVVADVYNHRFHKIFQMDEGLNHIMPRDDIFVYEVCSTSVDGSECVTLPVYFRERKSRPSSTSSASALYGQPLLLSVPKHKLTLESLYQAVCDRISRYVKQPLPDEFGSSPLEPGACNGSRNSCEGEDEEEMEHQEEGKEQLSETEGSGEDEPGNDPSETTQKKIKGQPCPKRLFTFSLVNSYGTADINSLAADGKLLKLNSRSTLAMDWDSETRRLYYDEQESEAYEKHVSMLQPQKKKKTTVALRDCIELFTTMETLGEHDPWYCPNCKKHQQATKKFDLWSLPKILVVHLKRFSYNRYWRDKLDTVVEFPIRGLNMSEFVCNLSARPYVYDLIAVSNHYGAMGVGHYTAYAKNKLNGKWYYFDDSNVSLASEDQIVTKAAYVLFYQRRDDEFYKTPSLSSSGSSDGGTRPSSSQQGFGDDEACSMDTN
Method in brief: as §1

Measured: log2 ratio of Biotin-Ahx-Ub-VS probe labelling

Sequence of USP34 (Q70CQ2 whole entry, the tested form may be a part): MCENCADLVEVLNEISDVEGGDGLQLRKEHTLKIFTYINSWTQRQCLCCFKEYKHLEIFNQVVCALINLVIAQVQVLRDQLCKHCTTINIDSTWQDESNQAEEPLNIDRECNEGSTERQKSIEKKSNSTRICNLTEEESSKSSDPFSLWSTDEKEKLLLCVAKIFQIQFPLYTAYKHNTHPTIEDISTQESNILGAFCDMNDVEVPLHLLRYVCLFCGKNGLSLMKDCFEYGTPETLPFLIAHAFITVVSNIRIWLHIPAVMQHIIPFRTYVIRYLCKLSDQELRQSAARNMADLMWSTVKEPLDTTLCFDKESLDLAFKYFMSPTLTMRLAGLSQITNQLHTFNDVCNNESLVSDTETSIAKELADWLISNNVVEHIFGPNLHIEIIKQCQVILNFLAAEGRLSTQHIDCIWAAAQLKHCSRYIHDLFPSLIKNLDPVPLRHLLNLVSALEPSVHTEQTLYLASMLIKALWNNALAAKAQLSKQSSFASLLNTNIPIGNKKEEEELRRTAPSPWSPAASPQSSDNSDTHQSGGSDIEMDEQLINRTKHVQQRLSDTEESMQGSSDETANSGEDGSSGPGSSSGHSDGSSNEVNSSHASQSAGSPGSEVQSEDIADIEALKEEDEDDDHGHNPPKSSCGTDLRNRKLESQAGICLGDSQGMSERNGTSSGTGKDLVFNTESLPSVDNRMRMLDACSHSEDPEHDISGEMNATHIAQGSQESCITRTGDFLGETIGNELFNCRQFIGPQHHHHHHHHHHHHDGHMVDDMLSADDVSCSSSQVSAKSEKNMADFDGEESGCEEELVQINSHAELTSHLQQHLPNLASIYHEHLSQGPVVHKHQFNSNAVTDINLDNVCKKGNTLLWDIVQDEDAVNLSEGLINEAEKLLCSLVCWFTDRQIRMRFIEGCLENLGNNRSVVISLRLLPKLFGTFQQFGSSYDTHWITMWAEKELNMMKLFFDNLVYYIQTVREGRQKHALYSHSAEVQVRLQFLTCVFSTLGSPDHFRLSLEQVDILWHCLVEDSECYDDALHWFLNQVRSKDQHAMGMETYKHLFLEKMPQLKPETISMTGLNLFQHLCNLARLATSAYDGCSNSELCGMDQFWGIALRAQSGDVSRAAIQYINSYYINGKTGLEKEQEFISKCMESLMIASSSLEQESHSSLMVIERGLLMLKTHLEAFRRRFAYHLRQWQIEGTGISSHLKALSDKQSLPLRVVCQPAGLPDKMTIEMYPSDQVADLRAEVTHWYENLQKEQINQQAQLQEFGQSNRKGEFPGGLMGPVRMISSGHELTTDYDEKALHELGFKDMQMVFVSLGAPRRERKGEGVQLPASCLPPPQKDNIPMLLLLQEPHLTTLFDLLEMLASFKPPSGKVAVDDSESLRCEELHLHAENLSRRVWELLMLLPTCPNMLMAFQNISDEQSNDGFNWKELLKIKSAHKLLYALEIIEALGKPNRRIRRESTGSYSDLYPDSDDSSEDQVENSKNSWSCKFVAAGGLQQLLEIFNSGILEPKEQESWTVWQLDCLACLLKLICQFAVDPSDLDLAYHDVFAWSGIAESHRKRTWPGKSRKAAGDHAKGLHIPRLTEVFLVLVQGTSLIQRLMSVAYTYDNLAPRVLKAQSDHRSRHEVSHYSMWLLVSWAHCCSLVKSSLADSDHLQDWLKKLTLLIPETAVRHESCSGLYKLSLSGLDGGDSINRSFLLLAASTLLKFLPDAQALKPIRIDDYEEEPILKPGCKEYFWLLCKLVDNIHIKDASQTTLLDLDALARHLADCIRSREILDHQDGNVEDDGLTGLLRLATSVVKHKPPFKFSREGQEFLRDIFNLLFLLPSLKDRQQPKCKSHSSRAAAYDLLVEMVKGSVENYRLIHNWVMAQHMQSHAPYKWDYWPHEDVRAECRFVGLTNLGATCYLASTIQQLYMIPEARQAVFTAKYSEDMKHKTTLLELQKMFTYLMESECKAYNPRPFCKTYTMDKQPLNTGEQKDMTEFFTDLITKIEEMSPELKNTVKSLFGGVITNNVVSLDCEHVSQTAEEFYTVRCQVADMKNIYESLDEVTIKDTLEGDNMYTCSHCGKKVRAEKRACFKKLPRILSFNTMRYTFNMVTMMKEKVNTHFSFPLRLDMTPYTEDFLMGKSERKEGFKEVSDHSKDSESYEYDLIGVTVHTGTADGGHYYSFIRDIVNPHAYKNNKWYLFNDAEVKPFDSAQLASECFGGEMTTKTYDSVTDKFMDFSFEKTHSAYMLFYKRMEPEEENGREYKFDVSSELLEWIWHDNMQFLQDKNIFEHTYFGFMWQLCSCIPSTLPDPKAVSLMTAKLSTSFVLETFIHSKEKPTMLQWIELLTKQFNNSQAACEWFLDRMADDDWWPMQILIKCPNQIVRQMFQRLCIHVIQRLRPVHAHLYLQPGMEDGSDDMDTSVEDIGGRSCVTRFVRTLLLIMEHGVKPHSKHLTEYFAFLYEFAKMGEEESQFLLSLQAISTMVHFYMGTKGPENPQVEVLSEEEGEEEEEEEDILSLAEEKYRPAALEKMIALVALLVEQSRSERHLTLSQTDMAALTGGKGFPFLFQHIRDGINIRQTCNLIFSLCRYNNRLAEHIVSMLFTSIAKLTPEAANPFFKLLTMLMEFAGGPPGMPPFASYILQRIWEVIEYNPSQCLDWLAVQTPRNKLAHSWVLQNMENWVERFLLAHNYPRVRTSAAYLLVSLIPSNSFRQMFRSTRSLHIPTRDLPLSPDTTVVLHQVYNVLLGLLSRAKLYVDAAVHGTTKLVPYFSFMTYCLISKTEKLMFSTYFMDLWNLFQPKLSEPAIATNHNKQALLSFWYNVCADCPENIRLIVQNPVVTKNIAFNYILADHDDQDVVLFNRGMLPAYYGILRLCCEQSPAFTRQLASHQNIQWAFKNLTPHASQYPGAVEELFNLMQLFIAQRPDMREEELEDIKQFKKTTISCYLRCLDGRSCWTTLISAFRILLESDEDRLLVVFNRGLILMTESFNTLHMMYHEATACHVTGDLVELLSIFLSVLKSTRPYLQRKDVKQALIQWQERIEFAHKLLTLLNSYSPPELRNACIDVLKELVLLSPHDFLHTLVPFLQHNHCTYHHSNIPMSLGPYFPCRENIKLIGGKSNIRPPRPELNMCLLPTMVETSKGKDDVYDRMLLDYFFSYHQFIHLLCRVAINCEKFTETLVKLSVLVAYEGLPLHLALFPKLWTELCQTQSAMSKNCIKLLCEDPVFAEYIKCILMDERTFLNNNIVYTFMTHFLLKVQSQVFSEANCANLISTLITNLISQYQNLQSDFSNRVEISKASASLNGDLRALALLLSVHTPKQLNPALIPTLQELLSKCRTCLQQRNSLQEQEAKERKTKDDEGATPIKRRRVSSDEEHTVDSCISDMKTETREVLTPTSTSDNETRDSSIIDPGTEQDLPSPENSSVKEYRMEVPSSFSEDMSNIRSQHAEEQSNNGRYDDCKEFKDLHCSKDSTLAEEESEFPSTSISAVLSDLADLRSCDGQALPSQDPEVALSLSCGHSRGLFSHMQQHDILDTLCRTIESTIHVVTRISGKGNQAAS

CC(C)n1nccc1NC(=O)CCl
inactive: USP34 -0.109 | USP36 -0.0105 | USP38 -0.0818 | USP39 -0.252 | USP4 -0.0708
